Assay results taken from PubChem BioAssay (Tox21).
Where “and” joins values, the source holds several entries; their conditions need not be identical. Identical values can stand only once. Results filed as inconclusive are left out. Where a call stands in place of a potency, no number is given. Where a structure was tested more than once in an assay, its records may differ in their call. Calls of active or inactive are those of the source. Calls come from the whole dose curve; as a rule, active = well fitted curve in the direction sought with a large enough effect in the repeat runs; inconclusive = weak or mixed curves; inactive = no such curve, though single readings can be large; an effect the other way counts as inactive or inconclusive.

How the values were obtained:
[1] = Caspase-3/7 induction in HepG2 cells by small molecules, qHTS assay (AID 1346978); note: nearly all actives have a fitted effect of over 15% in size
Method in brief: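 Wild-type HepG2 cells, 2,000/well, settled 5 hr at 37 C and 5% CO2, then compound-treated for 17 hr; caspase-3/7 activity read by luminescent Caspase-Glo 3/7 after 30 min at room temperature.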

[2] = Caspase-3/7 induction in CHO-K1 cells by small molecules, qHTS cell viability counter screen (AID 1346979); note: nearly all actives have a fitted effect of over 35% in size; note: potency is the fitted concentration of half-maximal effect
Method in brief: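 CellTiter-Fluor viability check, qHTS format: wild-type CHO-K1, 16hr compound treatment, 1hr reagent incubation, fluorescence read.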

[3] = Caspase-3/7 induction in CHO-K1 cells by small molecules, qHTS assay (AID 1346980); note: nearly all actives have a fitted effect of over 15% in size
Method in brief: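 Wild-type CHO-K1 cells exposed to compounds for 17hr at 37 C, 5% CO2. Caspase-3/7 activity then measured by Caspase-Glo 3/7 luminescence after 30min at room temperature.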

[4] = Caspase-3/7 induction in HepG2 cells by small molecules, qHTS cell viability counter screen (AID 1346981); note: nearly all actives have a fitted effect of over 30% in size; note: potency is the fitted concentration of half-maximal effect
Method in brief: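 Wild-type HepG2 cells (2,000/well) were allowed to settle for 5 hr at 37 C, 5% CO2, then dosed with compounds in DMSO by pin transfer. After 16 hr at 37 C, CellTiter-Fluor was added and fluorescence read 1 hr later.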

[5] = molecular target: Nuclear receptor subfamily 1 group I member 2 (Homo sapiens) (UniProt O75469); assay: Human pregnane X receptor (PXR) small molecule agonists, qHTS assay (AID 1346982); note: nearly all actives have a fitted effect of over 35% in size; note: potency is the fitted concentration of half-maximal effect
Chain of Nuclear receptor subfamily 1 group I member 2 (Homo sapiens) (O75469 whole entry, looked up): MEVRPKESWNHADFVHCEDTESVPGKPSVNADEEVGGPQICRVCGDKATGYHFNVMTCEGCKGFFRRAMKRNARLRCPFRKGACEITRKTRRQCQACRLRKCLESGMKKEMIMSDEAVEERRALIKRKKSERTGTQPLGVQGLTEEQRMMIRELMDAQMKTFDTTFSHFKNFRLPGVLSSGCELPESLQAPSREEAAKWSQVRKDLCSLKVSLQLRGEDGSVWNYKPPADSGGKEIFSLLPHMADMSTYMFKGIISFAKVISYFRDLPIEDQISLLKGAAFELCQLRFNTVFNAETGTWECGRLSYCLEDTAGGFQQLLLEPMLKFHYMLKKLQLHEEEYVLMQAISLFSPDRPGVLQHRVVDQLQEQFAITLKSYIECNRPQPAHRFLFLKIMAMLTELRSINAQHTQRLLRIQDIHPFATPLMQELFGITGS
Method in brief: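 PXR-Luc HepG2 cells (CYP3A4 promoter-driven luciferase) were seeded in medium with 5% charcoal-stripped FBS, left 5 hr at 37 C, then exposed to compounds in DMSO for 24 hr. Luminescence was read after ONE-Glo addition.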

[6] = molecular target: Cytochrome P450 2D6 (Homo sapiens) (UniProt P10635); assay: Cytochrome P450 Family 2 Subfamily D Member 6 (CYP2D6) small molecule antagonists: luciferase reporter qHTS assay (AID 1671196); note: nearly all actives have a fitted effect of over 50% in size; note: potency is the fitted concentration of half-maximal effect
Chain of Cytochrome P450 2D6 (Homo sapiens) (P10635 whole entry, looked up): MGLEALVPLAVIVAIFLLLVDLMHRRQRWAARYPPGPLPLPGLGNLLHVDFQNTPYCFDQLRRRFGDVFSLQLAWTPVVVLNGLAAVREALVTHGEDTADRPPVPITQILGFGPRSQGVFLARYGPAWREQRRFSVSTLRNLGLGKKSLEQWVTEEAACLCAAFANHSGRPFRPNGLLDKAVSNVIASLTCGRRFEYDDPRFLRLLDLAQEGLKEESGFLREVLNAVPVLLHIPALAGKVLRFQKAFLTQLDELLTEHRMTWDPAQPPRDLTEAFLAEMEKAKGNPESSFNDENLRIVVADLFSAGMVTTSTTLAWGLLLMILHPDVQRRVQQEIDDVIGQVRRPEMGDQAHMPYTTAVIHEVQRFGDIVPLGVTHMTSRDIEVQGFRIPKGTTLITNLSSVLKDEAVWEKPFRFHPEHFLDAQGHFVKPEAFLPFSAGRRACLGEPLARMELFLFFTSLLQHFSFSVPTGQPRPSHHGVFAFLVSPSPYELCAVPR
Method in brief: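 CYP2D6 enzyme–substrate mix was held with compound for 10 min at room temperature, then NADPH regeneration solution was added and the reaction ran 1 h at room temperature. Luciferin product was detected by luminescence after 20 min with detection reagent.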

[7] = molecular target: Cytochrome P450 2C19 (Homo sapiens) (UniProt P33261); assay: Cytochrome P450 Family 2 Subfamily C Member 19 (CYP2C19) small molecule antagonists: luciferase reporter qHTS assay (AID 1671197); note: nearly all actives have a fitted effect of over 65% in size; note: potency is the fitted concentration of half-maximal effect
Chain of Cytochrome P450 2C19 (Homo sapiens) (P33261 whole entry, looked up): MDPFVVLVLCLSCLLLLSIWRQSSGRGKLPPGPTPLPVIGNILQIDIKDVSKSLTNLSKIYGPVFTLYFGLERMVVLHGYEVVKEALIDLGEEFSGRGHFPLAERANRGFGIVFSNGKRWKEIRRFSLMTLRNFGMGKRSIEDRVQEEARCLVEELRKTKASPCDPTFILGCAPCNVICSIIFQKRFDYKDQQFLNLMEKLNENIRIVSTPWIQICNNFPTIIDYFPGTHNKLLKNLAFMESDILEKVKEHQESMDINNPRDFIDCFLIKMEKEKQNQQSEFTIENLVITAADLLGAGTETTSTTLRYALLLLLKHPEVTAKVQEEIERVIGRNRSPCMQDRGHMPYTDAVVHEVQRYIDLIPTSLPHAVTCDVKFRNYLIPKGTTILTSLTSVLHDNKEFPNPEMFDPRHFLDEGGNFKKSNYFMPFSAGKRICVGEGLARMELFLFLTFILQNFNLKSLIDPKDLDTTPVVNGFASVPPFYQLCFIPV
Method in brief: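 P450-Glo CYP2C19 screening system; proluciferin substrate; DMSO compound stocks; 10 min RT preincubation; NADPH regeneration, 1 h at 37C; luciferin detection reagent, 20 min RT; luminescence as RLU.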

[8] = molecular target: Cytochrome P450 1A2 (Homo sapiens) (UniProt P05177); assay: Cytochrome P450 Family 1 Subfamily A Member 2 (CYP1A2) small molecule antagonists: luciferase reporter qHTS assay (AID 1671199); note: nearly all actives have a fitted effect of over 50% in size; note: potency is the fitted concentration of half-maximal effect
Chain of Cytochrome P450 1A2 (Homo sapiens) (P05177 whole entry, looked up): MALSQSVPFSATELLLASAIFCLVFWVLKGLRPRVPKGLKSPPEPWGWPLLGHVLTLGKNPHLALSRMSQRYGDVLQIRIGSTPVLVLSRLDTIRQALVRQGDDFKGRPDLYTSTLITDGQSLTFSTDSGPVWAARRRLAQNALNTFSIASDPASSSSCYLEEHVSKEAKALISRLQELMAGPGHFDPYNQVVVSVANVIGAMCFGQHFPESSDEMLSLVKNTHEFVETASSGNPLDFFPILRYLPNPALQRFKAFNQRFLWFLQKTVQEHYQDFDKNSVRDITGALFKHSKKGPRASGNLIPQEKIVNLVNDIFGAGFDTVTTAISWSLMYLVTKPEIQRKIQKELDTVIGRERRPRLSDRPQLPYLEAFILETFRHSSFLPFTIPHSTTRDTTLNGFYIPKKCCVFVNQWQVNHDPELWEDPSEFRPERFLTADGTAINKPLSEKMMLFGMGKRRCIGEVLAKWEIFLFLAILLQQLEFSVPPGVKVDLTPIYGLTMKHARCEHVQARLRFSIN
Method in brief: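 Human CYP1A2 activity measured with a P450-Glo proluciferin substrate; compounds in DMSO preincubated 10 min at room temperature with enzyme-substrate mix, then NADPH regeneration system added for 1 h. Luciferin detection reagent, 20 min, luminescence read.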

[9] = molecular target: Voltage-gated inwardly rectifying potassium channel KCNH2 (Homo sapiens) (UniProt Q12809); assay: Human Ether-a-go-go-Related Gene (hERG) channel small molecule antagonists: fluorescence cell-based qHTS assay (AID 1671200); note: nearly all actives have a fitted effect of over 50% in size; note: potency is the fitted concentration of half-maximal effect
Chain of Voltage-gated inwardly rectifying potassium channel KCNH2 (Homo sapiens) (Q12809 whole entry, looked up): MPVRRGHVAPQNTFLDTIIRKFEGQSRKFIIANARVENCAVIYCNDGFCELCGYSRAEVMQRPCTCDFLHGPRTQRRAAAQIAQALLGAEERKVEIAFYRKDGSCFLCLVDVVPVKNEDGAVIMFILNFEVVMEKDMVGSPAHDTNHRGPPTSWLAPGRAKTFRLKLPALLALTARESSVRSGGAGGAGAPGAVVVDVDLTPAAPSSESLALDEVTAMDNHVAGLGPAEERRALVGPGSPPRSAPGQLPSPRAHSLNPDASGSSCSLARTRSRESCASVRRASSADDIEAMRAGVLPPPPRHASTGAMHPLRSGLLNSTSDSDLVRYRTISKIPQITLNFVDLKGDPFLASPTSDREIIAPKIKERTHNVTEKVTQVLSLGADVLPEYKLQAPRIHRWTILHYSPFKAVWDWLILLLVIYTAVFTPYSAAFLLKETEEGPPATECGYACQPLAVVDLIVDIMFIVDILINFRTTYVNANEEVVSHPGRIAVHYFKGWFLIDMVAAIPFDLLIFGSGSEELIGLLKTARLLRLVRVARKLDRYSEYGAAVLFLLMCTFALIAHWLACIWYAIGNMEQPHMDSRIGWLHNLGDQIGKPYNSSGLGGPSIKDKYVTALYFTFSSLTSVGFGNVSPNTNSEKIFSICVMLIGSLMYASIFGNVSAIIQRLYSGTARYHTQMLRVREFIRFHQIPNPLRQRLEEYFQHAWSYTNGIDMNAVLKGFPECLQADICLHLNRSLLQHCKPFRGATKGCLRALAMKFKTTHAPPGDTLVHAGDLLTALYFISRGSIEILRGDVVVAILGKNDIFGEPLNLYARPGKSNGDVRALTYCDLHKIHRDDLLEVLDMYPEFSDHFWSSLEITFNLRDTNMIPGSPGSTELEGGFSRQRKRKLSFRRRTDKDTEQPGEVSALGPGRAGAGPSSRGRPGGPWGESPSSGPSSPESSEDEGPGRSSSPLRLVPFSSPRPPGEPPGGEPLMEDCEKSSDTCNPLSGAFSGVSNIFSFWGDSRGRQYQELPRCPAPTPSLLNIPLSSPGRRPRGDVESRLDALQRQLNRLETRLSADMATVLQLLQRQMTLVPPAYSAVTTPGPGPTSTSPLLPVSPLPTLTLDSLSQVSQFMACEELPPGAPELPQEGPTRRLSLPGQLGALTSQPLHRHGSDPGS
Method in brief: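 Kinetic two-minute fluorescence traces, sampled at 1 s, were collected following thallium stimulus of U2OS cells (1000 per well) that had been cultured overnight at 37 C and loaded with FluxOR II.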

[10] = molecular target: Cytochrome P450 3A4 (Homo sapiens) (UniProt P08684); assay: Cytochrome P450 Family 3 Subfamily A Member 4 (CYP3A4) small molecule antagonists: luciferase reporter qHTS assay (AID 1671201); note: nearly all actives have a fitted effect of over 50% in size; note: potency is the fitted concentration of half-maximal effect
Chain of Cytochrome P450 3A4 (Homo sapiens) (P08684 whole entry, looked up): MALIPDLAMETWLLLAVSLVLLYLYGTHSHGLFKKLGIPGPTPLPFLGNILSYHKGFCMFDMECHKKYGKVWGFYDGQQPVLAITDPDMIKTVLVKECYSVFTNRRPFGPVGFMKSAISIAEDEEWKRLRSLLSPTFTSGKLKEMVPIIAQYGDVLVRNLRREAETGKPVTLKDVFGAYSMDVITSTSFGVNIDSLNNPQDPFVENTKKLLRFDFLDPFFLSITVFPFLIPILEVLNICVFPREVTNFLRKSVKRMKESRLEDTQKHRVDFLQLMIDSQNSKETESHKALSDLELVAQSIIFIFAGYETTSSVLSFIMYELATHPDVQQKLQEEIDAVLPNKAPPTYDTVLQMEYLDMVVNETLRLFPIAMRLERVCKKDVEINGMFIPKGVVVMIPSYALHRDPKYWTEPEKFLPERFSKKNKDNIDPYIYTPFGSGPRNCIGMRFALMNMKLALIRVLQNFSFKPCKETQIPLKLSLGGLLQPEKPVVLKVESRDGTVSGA
Method in brief: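 Proluciferin-to-luciferin conversion by CYP3A4, NADPH-regenerated, 1 h RT; luminescence read as RLU. Ketoconazole as control.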

[11] = Human pregnane X receptor (PXR) small molecule agonists, qHTS cell viability counter screen (AID 1346977); note: nearly all actives have a fitted effect of over 50% in size; note: potency is the fitted concentration of half-maximal effect
Method in brief: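 Tox21 qHTS format; PXR-Luc HepG2, 2,000/well, charcoal-stripped FBS 5%. Cpd exposure 24hr. Read: CellTiter-Fluor fluorescence, multiplexed with luciferase.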

[12] = molecular target: Cytochrome P450 2C9 (Homo sapiens) (UniProt P11712); assay: Cytochrome P450 Family 2 Subfamily C Member 9 (CYP2C9) small molecule antagonists: luciferase reporter qHTS assay (AID 1671198); note: nearly all actives have a fitted effect of over 50% in size; note: potency is the fitted concentration of half-maximal effect
Chain of Cytochrome P450 2C9 (Homo sapiens) (P11712 whole entry, looked up): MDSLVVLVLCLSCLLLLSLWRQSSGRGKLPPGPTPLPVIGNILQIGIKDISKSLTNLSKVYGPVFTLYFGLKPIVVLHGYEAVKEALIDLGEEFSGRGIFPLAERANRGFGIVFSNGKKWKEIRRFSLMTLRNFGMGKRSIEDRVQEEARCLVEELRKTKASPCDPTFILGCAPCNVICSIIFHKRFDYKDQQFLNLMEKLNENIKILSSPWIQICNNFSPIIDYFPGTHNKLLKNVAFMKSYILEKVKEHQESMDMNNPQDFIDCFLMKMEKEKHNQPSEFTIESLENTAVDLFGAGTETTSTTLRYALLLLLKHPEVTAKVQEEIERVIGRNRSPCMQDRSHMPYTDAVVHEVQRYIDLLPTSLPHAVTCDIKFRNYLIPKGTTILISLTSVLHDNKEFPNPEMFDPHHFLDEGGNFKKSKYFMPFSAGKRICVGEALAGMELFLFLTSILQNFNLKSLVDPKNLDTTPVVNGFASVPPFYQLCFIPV
Method in brief: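 P450-Glo proluciferin substrate with CYP2C9 enzyme; 10 min RT preincubation, then NADPH regeneration 1 h at 37C; luciferin detection reagent 20 min RT, luminescence in relative luminescence units.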

[13] = molecular target: Nuclear receptor subfamily 1 group I member 2 (Rattus norvegicus) (UniProt Q9R1A7); assay: Rat pregnane X receptor (rPXR) activation by small molecules, qHTS assay (AID 1346983); details: rPXR luciferase reporter cells, One-Glo luminescence, 24 h; stronger effect = higher value; note: nearly all actives have a fitted effect of over 20% in size
Chain of Nuclear receptor subfamily 1 group I member 2 (Rattus norvegicus) (Q9R1A7 whole entry, looked up): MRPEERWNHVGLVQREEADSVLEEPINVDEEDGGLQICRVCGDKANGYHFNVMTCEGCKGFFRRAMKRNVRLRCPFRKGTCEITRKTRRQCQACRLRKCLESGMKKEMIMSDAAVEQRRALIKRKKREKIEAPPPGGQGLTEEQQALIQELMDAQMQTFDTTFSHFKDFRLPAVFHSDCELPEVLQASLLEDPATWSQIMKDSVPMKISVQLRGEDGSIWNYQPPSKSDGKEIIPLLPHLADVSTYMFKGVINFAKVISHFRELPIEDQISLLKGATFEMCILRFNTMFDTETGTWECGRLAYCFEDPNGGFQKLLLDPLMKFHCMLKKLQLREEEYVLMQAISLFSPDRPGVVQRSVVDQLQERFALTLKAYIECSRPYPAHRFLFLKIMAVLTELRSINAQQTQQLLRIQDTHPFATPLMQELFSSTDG
Method in brief: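 Cell-based rPXR activation assay: rPXR cells, 2,000 per well, rested 5hr at 37 C, then exposed to compounds in DMSO for 24 hr at 37 C. Luciferase activity read by One-Glo luminescence after 30 min at room temperature.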

[14] = molecular target: Nuclear receptor subfamily 1 group I member 2 (Homo sapiens) (UniProt O75469); assay: CYP3A4 induction through human pregnane X receptor (PXR) by small molecules, qHTS assay (AID 1346984); note: nearly all actives have a fitted effect of over 40% in size; note: potency is the fitted concentration of half-maximal effect
Method in brief: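 DPX-2 cells (HepG2 co-transfected with PXR and CYP3A4 promoter-luciferase) treated with compounds 24 h at 37C; luciferin-IPA CYP3A4 substrate 3uM final added for 3 h, then One-Glo; luminescence read. qHTS format.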

[15] = molecular target: Nuclear receptor subfamily 1 group I member 2 (Homo sapiens) (UniProt O75469); assay: Human pregnane X receptor (PXR) activation by small molecules, qHTS assay (AID 1346985); note: nearly all actives have a fitted effect of over 40% in size
Method in brief: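 DPX-2 cells (HepG2 co-transfected with a PXR response element and a CYP3A4-promoter luciferase construct) were seeded at 2,000 per well, rested 5 hr at 37C, then exposed to DMSO-dissolved compounds for 24 hr. Activation was read as luciferase luminescence.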

Structure (SMILES) | Potency [1] | Potency [2] | Potency [3] | Potency [4] | Potency [5] | Potency [6] | Potency [7] | Potency [8] | Potency [9] | Potency [10] | Potency [11] | Potency [12] | max activation [13] | Potency [14] | Potency [15]
CC1(C)CCC[C@]2(C)[C@H]3CCO[C@]3(C)CC[C@@H]12 | inactive | inactive | inactive | inactive | inactive | inactive | inactive | inactive | inactive | inactive | – | – | – | – | –
O=c1[nH]c2ccccc2n1CCCN1CCN(C(c2ccccc2)c2ccccc2)CC1 | – | – | – | – | 4.22 µM (active) | 0.692 µM (active) | – | inactive | 0.379 µM (active) | inactive | 33.5 µM (active) | 17.4 µM (active) | – | – | –
CCCCCCCCCCCCOCCOCCOCCOCCOCCOCCOCCOCCOCCO | – | 11.9 µM (active) | – | 29.8 µM (active) | 7.5 µM (active) | inactive | – | – | – | – | 11.9 µM (active) | 15.5 µM (active) | -18.4% (inactive) | inactive | inactive
Cc1cc(-c2ccc(N=Nc3cc(S(=O)(=O)O)c4ccccc4c3N)c(C)c2)ccc1N=Nc1cc(S(=O)(=O)O)c2ccccc2c1N | inactive | 54.8 µM (active) | inactive | inactive | 19.4 µM (active) | 2.26 µM (active) | inactive | inactive | 19.6 µM (active) | inactive | – | – | – | – | –
Cc1c2ccccc2c(C)c2c1ccc1ccccc12 | inactive | 61.1 µM (active) | inactive | inactive and 61.1 µM (active) | 30.3 µM (active) and 17.2 µM (active) | inactive | 4.98 µM (active) and 3.99 µM (active) | 626 nM (active) and 1.78 µM (active) | inactive | 22.2 µM (active) and 20 µM (active) | – | 22.2 µM (active) and 25.2 µM (active) | – | – | –
C#C[C@]1(O)CC[C@H]2[C@@H]3[C@H](C)CC4=C(CCC(=O)C4)[C@H]3CC[C@@]21C | inactive | – | – | inactive | – | inactive | 3.89 µM (active) | 24.5 µM (active) | inactive | – | inactive | 13.8 µM (active) | – | inactive | inactive
CCCCC(CC)CN1CN(CC(CC)CCCC)CC(C)(N)C1 (configuration not stated) | inactive | inactive | inactive | inactive | 21.1 µM (active) | 0.309 µM (active) | inactive | inactive | 2.68 µM (active) | – | – | inactive | -2.15% (inactive) | inactive | inactive
COc1ccc2cc1Oc1ccc(cc1)C[C@H]1c3c(cc4c(c3Oc3cc5c(cc3OC)CCN(C)[C@@H]5C2)OCO4)CCN1C | – | 29.8 µM (active) | inactive | 26.6 µM (active) | 9.44 µM (active) | 15.5 µM (active) | inactive | inactive | 9.52 µM (active) | – | 11.9 µM (active) | 30.9 µM (active) | -17.4% (inactive) | 10 µM (active) | –
CCC(C)n1ncn(-c2ccc(N3CCN(c4ccc(OC[C@H]5CO[C@](Cn6cncn6)(c6ccc(Cl)cc6Cl)O5)cc4)CC3)cc2)c1=O (some centres not stated) | inactive | 5.96 µM (active) | inactive | inactive | 2.98 µM (active) | inactive | – | inactive | inactive | – | – | 13.8 µM (active) | – | – | –
Cc1ccc(C)cc1 | – | inactive | inactive | inactive | inactive | inactive | – | – | inactive | inactive | inactive | – | – | – | –
CCC(=O)C(=O)CC | inactive | inactive | inactive | inactive | 18 µM (active) | – | 41.6 µM (active) | inactive | inactive | 5.88 µM (active) | – | – | – | – | –
O=[N+]([O-])c1cccc(C(F)(F)F)c1 | inactive | inactive | inactive | inactive | inactive | inactive | inactive | inactive | inactive | inactive | – | inactive | – | – | –
Cc1cc(C(C)(C)C)cc(C)c1CC1=NCCN1 | inactive | inactive | inactive | inactive | inactive | 3.47 µM (active) | inactive | inactive | – | inactive | – | inactive | -6.02% (inactive) | inactive | inactive
C[Si](Cl)(c1ccccc1)c1ccccc1 | – | inactive | inactive | inactive | 59.6 µM (active) | – | 1.95 µM (active) | – | inactive | – | inactive | 4.37 µM (active) | – | – | –
CC1=CCC(=C(C)C)CC1 | inactive | inactive | inactive | inactive | 43.3 µM (active) | inactive | 79.6 µM (active) | – | inactive | 20 µM (active) | – | 39.9 µM (active) | – | – | –
Cc1c(C)c2c(c(C)c1OC(=O)c1cccnc1)CC[C@@](C)(CCC[C@H](C)CCC[C@H](C)CCCC(C)C)O2 | inactive | inactive | inactive | inactive | inactive | inactive | inactive | – | inactive | inactive | – | inactive | 0.296% (inactive) | inactive | inactive
OC1CCC(C2CCCCC2)CC1 (configuration not stated) | inactive | inactive | inactive | inactive | inactive | 39.9 µM (active) | – | 35.6 µM (active) | inactive | inactive | – | – | – | – | –
